A number with no mark means an inactive call. Results filed as inconclusive are left out. Entries that show only a call come without a potency. Activity calls are given as the source filed them. Unless noted, calls follow the shape of the dose curve; as a rule, active = well fitted curve in the direction sought with a large enough effect in the repeat runs; inconclusive = weak or mixed curves; inactive = no such curve, though single readings can be large; an effect the other way counts as inactive or inconclusive.
How the values were obtained:
[1] = qHTS assay to identify small molecule agonists of the hypoxia (HIF-1) signaling pathway - cell viability counter screen (AID 1224844; calls by dose curve; also: nearly all actives have a fitted effect of over 50% in size)
Summary of the method: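 Viability counter screen: HRE-bla ME-180 cells plated 5 hrs before compound addition, treated 17 hrs at 37C and 5% CO2, then CellTiter-Glo added after the FRET reporter read; luminescence after 30 min.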

[2] = qHTS assay to identify small molecule agonists of H2AX (AID 1224845; active = well fitted activation curve with a large enough effect in the signal ratio in the repeat runs, not every such curve was filed as active; the % refers to the signal ratio)
Summary of the method: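 Wild-type CHO-K1 cells, plated overnight, exposed 3hr at 37C to 15 concentrations (0.76% DMSO final). Lysed, then HTRF anti-pH2AX (S139) cryptate and anti-H2AX-d2 antibodies, 24 hr room temperature; 665/620 nm emission read.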

[3] = qHTS assay to identify small molecule agonists of the hypoxia (HIF-1) signaling pathway (AID 1224846; active = well fitted activation curve with a large enough effect in the signal ratio in the repeat runs, not every such curve was filed as active; the % refers to the signal ratio)
Summary of the method: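 Agonist mode reporter screen. ME-180 cells stably expressing bla under HRE control received test compounds in DMSO for 17 hrs (37C, 5% CO2), and beta-lactamase activity was then detected with the CCF4-AM FRET substrate.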

[4] = qHTS assay to identify small molecule agonists of H2AX - cell viability counter screen (AID 1224847; calls by dose curve; also: top concentration of the series differs between compounds; nearly all actives have a fitted effect of over 30% in size)
Summary of the method: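 Counter-screen for viability: CellTiter-Glo ATP luminescence read after 3 h compound treatment (15-point titration, 0.76% DMSO final) of CHO-K1 cells at 37C, with 30 min room-temperature reagent incubation.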

[5] = qHTS assay to identify small molecule antagonists of the estrogen related receptor (ERR) signaling pathway from Tox21 library (AID 1224848); also: nearly all actives have a fitted effect of over 50% in size
Summary of the method: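 Compounds dissolved in DMSO are pin-transferred onto ERR reporter cells (2,000 per well) that have settled for 6 h at 37 C. Plates then incubate 18 h at 37 C before ONE-Glo luciferase reagent and a luminescence read 30 min later.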

[6] = qHTS assay to identify small molecule agonists of the estrogen related receptor (ERR) signaling pathway from Tox21 library (AID 1224849; calls by dose curve; also: nearly all actives have a fitted effect of over 15% in size); settings: ERR reporter cell line, ONE-Glo luciferase, 18 h; at 92.4 µM (top of the series) unless noted
Summary of the method: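 Quantitative HTS in agonist format: NTP ERR cell line, compounds transferred in DMSO after 6 h plating, 18 h incubation at 37 C, ONE-Glo luminescence endpoint.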

[7] = qHTS RealTime-Glo MT Cell Viability Assay in HepG2 cells - 24 hour (AID 1224867); also: nearly all actives have a fitted effect of over 50% in size
Summary of the method: (§1)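 HepG2 cells were seeded at 600 cells/well together with NanoLuc luciferase and a cell-permeant prosubstrate, preincubated 5 h at 37 C/5% CO2, then pin-dosed with compounds in DMSO. Nonlytic luminescence from viable cells was read at each time point.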

[8] = qHTS RealTime-Glo MT Cell Viability Assay in HEK293 cells - 32 hour (AID 1224868); also: top concentration of the series differs between compounds; nearly all actives have a fitted effect of over 50% in size
Summary of the method: (§2)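 HEK293 cells were seeded at 600 cells/well together with NanoLuc luciferase and cell-permeant prosubstrate, preincubated 5 h at 37 C/5% CO2, then given compound in DMSO by pintool. Luminescence from viable-cell prosubstrate reduction was read repeatedly over 40 h.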

[9] = qHTS RealTime-Glo MT Cell Viability Assay in HepG2 cells - 40 hour (AID 1224870); also: nearly all actives have a fitted effect of over 50% in size
Summary of the method: (§3)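 HepG2 cells (600/well) mixed with RealTime-Glo MT reagent, settled 5 h at 37 C/5% CO2 before compound addition. Nonlytic NanoLuc luminescence from viable-cell prosubstrate reduction read repeatedly during 40 h treatment at 37 C.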

[10] = A CellTox Green Cytotoxicity Assay to monitor cytotoxicity in HEK293 cells - 40 hour (AID 1224871); also: nearly all actives have a fitted effect of over 45% in size
Summary of the method: (§4)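 Dead-cell fluorescence measured kinetically: asymmetric cyanine dye, HEK293, 600 cells/well, 5 h settle, 23 nL cpd/DMSO, 37 C, reads 0–40 h every 8 h.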

[11] = qHTS RealTime-Glo MT Cell Viability Assay in HEK293 cells - 16 hour (AID 1224872)
Summary of the method: as §2

[12] = qHTS RealTime-Glo MT Cell Viability Assay in HepG2 cells - 8 hour (AID 1224873); also: nearly all actives have a fitted effect of over 55% in size
Summary of the method: as §3

[13] = qHTS RealTime-Glo MT Cell Viability Assay in HEK293 cells - 40 hour (AID 1224874); settings: RealTime-Glo luminescence; max response: stronger effect = lower value; also: nearly all actives have a fitted effect of over 50% in size
Summary of the method: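 600 HEK293 cells per well, dispensed already mixed with RealTime-Glo MT reagents. Compound dosing came 5 h later. The same wells were read for luminescence at 0, 8, 16, 24, 32 and 40 h of exposure at 37 C.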

[14] = A CellTox Green Cytotoxicity Assay to monitor cytotoxicity in HEK293 cells - 24 hour (AID 1224875); also: nearly all actives have a fitted effect of over 45% in size; also: potency is read from the fitted curve at half-maximal effect
Summary of the method: as §4

[15] = A CellTox Green Cytotoxicity Assay to monitor cytotoxicity in HepG2 cells - 16 hour (AID 1224876); also: nearly all actives have a fitted effect of over 45% in size
Summary of the method: (§5)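 First, HepG2 cells (600/well) mixed with reagent were plated; second, after 5 h at 37 C they received compounds via pintool; third, fluorescence was measured at 0 h through 40 h at 8 h intervals.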

[16] = qHTS RealTime-Glo MT Cell Viability Assay in HepG2 cells - 32 hour (AID 1224877); also: nearly all actives have a fitted effect of over 55% in size
Summary of the method: as §1

[17] = A CellTox Green Cytotoxicity Assay to monitor cytotoxicity in HepG2 cells - 24 hour (AID 1224878); also: nearly all actives have a fitted effect of over 45% in size
Summary of the method: as §5

[18] = A CellTox Green Cytotoxicity Assay to monitor cytotoxicity in HepG2 cells - 40 hour (AID 1224879); also: nearly all actives have a fitted effect of over 40% in size
Summary of the method: as §5

[19] = target: Thyrotropin receptor (Homo sapiens) (UniProt P16473); assay: qHTS assay to identify small molecule agonists of the thyroid stimulating hormone receptor (TSHR) signaling pathway (AID 1224843; calls by dose curve; also: nearly all actives have a fitted effect of over 45% in size; also: potency is read from the fitted curve at half-maximal effect)
Summary of the method: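 HEK293/TSHR, 800 cells/well; cpd 30 min RT; add cAMP-d2 + anti-cAMP-cryptate, 1 h RT; fluorescence read on plate reader. 15-pt titration, n=3.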

[20] = A CellTox Green Cytotoxicity Assay to monitor cytotoxicity in HEK293 cells - 0 hour (AID 1224869); also: nearly all actives have a fitted effect of over 50% in size
Summary of the method: as §4

Chain of Thyrotropin receptor (Homo sapiens) (P16473 whole entry, looked up): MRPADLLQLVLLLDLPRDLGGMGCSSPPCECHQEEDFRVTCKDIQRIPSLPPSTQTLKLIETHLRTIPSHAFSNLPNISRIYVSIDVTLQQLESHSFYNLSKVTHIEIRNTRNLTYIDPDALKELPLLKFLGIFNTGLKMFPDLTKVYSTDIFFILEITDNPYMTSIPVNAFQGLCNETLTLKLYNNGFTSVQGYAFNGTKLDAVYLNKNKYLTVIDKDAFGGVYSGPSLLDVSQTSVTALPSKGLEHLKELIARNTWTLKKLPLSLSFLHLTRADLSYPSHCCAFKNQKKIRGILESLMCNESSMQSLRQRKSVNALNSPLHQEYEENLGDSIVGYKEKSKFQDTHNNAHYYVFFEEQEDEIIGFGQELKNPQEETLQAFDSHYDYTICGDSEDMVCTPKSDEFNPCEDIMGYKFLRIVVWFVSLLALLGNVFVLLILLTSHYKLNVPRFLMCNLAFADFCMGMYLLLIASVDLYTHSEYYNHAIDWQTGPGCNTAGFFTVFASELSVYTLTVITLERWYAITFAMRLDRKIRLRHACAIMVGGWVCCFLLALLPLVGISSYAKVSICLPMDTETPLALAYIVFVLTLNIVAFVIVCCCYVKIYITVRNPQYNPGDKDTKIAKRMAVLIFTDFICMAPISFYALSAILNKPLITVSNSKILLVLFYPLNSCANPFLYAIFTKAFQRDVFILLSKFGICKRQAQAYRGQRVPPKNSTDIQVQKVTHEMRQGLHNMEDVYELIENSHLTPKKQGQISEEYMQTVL

c1ccc(COCc2ccccc2)cc1
Potency [1]: inactive | Potency [2]: inactive | outcome [3]: inactive | Potency [4]: inactive | Potency [5]: inactive | activity change, positive = activation [6]: 0.496% | Potency [7]: inactive | Potency [8]: inactive | Potency [9]: inactive | Potency [10]: inactive | Potency [11]: inactive | Potency [12]: inactive | max response [13]: 16.4% | Potency [14]: inactive | Potency [15]: inactive | Potency [16]: inactive | Potency [17]: inactive | Potency [18]: inactive

CC(Cl)C(Cl)Cl (stereo not given)
Potency [19]: inactive | Potency [2]: inactive | outcome [3]: inactive | Potency [4]: inactive | Potency [7]: inactive | Potency [8]: inactive | Potency [9]: inactive | Potency [11]: inactive | max response [13]: -7.3% | Potency [14]: 42.9 µM (active) | Potency [15]: inactive | Potency [16]: inactive | Potency [17]: inactive | Potency [18]: inactive

C=CC(C)=CCC=C(C)C
Potency [1]: inactive | Potency [2]: inactive | outcome [3]: inactive | Potency [4]: inactive | Potency [7]: inactive | Potency [8]: inactive | Potency [20]: inactive | Potency [9]: inactive | Potency [10]: inactive | Potency [11]: inactive | Potency [12]: inactive | max response [13]: 4.34% | Potency [14]: inactive | Potency [15]: inactive | Potency [16]: inactive | Potency [17]: inactive | Potency [18]: inactive

[O]=[Bi]
activity change, negative = cytotoxicity [1]: 28.4% [at 6.97 µM] | activation (H2AX phosphorylation) [2]: -0.036% [at 14 µM] | activation [3]: 0% [at 7.01 µM] | activity change, negative = cytotoxicity [4]: 2.81% [at 14 µM] | activity, negative = inhibition [5]: -9.31% [at 8.39 µM] | activity change, positive = activation [6]: -10.5% [at 8.39 µM] | activity change, negative = cytotoxicity [7]: 3.35% [at 6.97 µM] | activity change, negative = cytotoxic [8]: 4.51% [at 6.97 µM] | activity change, negative = cytotoxic [9]: 9.58% [at 6.97 µM] | cytotoxicity increase [10]: -5.17% [at 6.97 µM] | activity change, negative = cytotoxicity [11]: 3.35% [at 6.97 µM] | viability change, negative = cytotoxic [12]: 0.919% [at 6.97 µM] | max response [13]: 3.42% | activity change [14]: -2.05% [at 6.97 µM, stronger effect = higher value] | cytotoxicity increase [15]: -7.67% [at 6.97 µM] | activity change, negative = cytotoxic [16]: 5.58% [at 6.97 µM] | cytotoxicity [17]: -9.9% [at 6.97 µM] | cytotoxicity increase [18]: -12.6% [at 6.97 µM]

CC1CC(=O)NN=C1c1ccc(NCC(C)(C)NCC(O)COc2cc(Cl)ccc2C#N)cc1 (stereo not given)
Potency [19]: 1.19 µM (active) | Potency [2]: inactive | outcome [3]: inactive | activity change, positive = activation [6]: -15% [at 42.5 µM] | Potency [7]: inactive | Potency [20]: inactive | Potency [9]: inactive | Potency [10]: inactive | Potency [14]: inactive | Potency [15]: inactive | Potency [16]: inactive | Potency [17]: inactive | Potency [18]: inactive

O=[N+]([O-])c1cccc(S(=O)(=O)NCCNS(=O)(=O)c2cccc([N+](=O)[O-])c2)c1
Potency [1]: inactive | Potency [2]: inactive | outcome [3]: inactive | Potency [4]: inactive | Potency [5]: inactive | activity change, positive = activation [6]: -12.7% [at 42.5 µM] | Potency [7]: inactive | Potency [9]: inactive | Potency [11]: inactive | Potency [12]: inactive | max response [13]: -6.21% | Potency [14]: inactive | Potency [15]: inactive | Potency [16]: inactive | Potency [17]: inactive

NC(=O)Nc1ccc(Cl)c(Cl)c1
Potency [1]: inactive | Potency [2]: inactive | outcome [3]: inactive | Potency [4]: inactive | Potency [5]: inactive | activity change, positive = activation [6]: 4.97% | Potency [7]: inactive | Potency [20]: inactive | Potency [9]: inactive | Potency [11]: inactive | Potency [12]: inactive | Potency [14]: inactive | Potency [15]: inactive | Potency [16]: inactive | Potency [17]: inactive | Potency [18]: inactive

O=C(OCCOCCO)c1ccccc1Nc1cccc(C(F)(F)F)c1
Potency [19]: inactive | Potency [1]: inactive | Potency [7]: inactive | Potency [20]: inactive | Potency [9]: inactive | Potency [11]: inactive | Potency [12]: inactive | Potency [14]: inactive | Potency [16]: inactive

Reference: PubChem BioAssay (Tox21)
